Source: PubChem BioAssay (Broad Institute)
Rows were chosen to be rich in hits. Some 1.1% of all compounds tested hit in one or more screens of this group.
TcdB inh: inhibitors of Clostridioides difficile toxin B glycohydrolase | P18177 | TcdB glycohydrolase enzymatic assay, plate reader | inhibition, % at 9.99 µM | 0.24% of 350,000 active; in the data active means inhibition above about 10%
Target sequence (P18177 whole entry, looked up): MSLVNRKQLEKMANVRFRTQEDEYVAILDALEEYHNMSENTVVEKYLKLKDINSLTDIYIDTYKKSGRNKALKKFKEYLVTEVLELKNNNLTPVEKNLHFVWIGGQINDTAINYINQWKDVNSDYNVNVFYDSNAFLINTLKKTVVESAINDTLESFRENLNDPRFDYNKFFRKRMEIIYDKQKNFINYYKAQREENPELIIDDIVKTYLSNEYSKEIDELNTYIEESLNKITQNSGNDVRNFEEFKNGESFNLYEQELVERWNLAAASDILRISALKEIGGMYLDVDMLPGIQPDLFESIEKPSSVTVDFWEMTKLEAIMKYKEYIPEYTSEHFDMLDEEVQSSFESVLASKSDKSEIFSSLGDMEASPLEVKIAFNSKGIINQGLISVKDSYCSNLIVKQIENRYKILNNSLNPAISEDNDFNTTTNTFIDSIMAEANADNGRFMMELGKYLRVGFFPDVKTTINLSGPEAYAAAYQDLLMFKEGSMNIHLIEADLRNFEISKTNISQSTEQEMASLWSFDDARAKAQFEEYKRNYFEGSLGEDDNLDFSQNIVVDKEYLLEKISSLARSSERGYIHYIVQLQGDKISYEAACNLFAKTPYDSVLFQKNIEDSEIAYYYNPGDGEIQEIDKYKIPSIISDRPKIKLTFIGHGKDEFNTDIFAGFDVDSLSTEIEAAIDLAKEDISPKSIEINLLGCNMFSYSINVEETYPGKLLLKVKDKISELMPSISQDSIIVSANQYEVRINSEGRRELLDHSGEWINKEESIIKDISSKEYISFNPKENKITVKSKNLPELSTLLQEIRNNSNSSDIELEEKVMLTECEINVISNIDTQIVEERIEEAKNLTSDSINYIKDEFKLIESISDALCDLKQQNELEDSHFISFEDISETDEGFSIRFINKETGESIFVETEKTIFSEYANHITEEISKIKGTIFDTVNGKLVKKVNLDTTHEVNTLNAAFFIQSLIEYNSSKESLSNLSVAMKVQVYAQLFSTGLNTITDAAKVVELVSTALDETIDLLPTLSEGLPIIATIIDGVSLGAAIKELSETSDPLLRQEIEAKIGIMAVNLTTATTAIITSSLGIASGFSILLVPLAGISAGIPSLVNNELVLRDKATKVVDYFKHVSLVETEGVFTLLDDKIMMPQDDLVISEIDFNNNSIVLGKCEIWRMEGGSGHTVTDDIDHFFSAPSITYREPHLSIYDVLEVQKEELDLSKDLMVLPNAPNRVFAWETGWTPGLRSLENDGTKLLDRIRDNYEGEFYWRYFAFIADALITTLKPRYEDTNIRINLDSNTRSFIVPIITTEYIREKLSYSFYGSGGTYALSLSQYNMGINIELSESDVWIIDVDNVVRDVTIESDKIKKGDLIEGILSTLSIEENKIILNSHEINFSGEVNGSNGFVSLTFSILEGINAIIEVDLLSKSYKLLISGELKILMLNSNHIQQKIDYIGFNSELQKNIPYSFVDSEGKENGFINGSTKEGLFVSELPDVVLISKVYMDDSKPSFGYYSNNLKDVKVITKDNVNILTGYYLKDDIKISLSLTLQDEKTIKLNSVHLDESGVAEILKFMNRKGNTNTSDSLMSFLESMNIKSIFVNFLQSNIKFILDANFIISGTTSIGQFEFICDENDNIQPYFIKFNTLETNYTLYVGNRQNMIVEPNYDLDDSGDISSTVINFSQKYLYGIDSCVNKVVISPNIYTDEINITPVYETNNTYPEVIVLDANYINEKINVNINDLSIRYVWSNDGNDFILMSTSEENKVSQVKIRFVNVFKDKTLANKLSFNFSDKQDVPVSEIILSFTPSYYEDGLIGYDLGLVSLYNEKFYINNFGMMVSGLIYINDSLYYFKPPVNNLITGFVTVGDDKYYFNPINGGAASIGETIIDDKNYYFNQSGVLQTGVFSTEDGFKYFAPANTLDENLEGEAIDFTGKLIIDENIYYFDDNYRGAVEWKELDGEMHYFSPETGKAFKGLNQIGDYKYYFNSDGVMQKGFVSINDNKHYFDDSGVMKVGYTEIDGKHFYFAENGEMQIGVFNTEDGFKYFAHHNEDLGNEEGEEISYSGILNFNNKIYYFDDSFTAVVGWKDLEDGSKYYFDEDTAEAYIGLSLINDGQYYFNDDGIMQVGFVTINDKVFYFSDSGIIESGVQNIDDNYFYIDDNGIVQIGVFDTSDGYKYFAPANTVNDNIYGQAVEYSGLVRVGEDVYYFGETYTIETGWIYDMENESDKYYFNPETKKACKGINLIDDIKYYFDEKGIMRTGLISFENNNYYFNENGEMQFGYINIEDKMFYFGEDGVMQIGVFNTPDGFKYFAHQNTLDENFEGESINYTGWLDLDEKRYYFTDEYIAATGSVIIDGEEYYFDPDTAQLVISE
PrP 5UTR inh: inhibition of PrP 5' UTR reporter expression | AID 488862 | cell-based PrP 5' UTR mRNA reporter, plate reader | 0.35% of 340,000 active | inhibition, % (no concentration beside the values); in the data active means inhibition above about 52%; further: 0 = median of the neutral control wells
BioA inh-1: BioA (M. tuberculosis) enzyme inhibition | purified M. tuberculosis BioA enzyme, plate reader | inhibition, % at 9.99 µM | 0.096% of 360,000 active; in the data active means inhibition above about 40%
FadD28 FP inh: inhibitors of Mycobacterium tuberculosis FadD28 bisubstrate binding; FadD28 bisubstrate probe binding, fluorescence polarization; inhibition, % at 12.5 µM; 0.22% of 360,000 active; in the data active means inhibition above about 8.5%, passing the limit was not always enough
PfHsp40 rescue: rescue of PfHsp40-mediated yeast toxicity | growth rescue, % at 12.5 µM | S. cerevisiae expressing PfHsp40, growth rescue, ATP luminescence | AID 504582 | 0.68% of 340,000 active; in the data active means growth rescue above about 28%, passing the limit was not always enough;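 further: yeast W303a lacking pdr1 and pdr3 grown in galactose medium; growth measured after three days at 30 °C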
BioA inh-2: blocks M. tuberculosis BioA aminotransferase. shares compounds with BioA inh-1. purified BioA enzyme, plate reader, dose response. max activity, %. 310 tested, under 10 active. AID 651679;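 further: top concentration of the dilution series was 10 µM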
HepG2 tox 2: cytotoxicity in HepG2 cells; AID 651898; max activity, %; plate reader; 310 tested, under 10 active; shares compounds with BioA inh-1
NIH3T3 tox 5: kills NIH3T3 cells | shares compounds with BioA inh-1 | NIH3T3 cytotoxicity, plate reader | activity change, negative = cytotoxicity, % at 26 µM | 310 tested, under 10 active
The depositor's hits bear a star; i = inactive; . = no result shown. Unless noted, how the calls were made is not given here.

SMILES	TcdB inh	PrP 5UTR inh	BioA inh-1	FadD28 FP inh	PfHsp40 rescue	BioA inh-2	HepG2 tox 2	NIH3T3 tox 5
C=C(C)n1c(=O)n(Cc2ccccc2C)c2ccccc21	1	-7	48*	-3	-1	-10	-14	-18
CC1CCCN(c2ccc(C(=O)Nc3cccnc3)cc2[N+](=O)[O-])C1 (centres undefined)	6	-48	54*	-3	6	-7	5	-9
CCNC(=O)[C@H]1[C@H](CO)[C@H]2Cn3c(ccc(-c4ccccc4)c3=O)[C@H]2N1C(=O)Cc1cccnc1	0	.	40*	.	.	-2	i	10
CC(=O)c1ccc(N2CCN(C(=O)Cc3ccccc3)CC2)c(F)c1	1	-5	55*	-2	-1	-5	20	2
Cn1c(-c2ccc(C#N)cc2)c(C#Cc2ccccc2)c2ccccc21	0	-9	0	-3	-1	.	.	.
CC(=O)c1ccc(N2CCN(C(=O)c3ccc(Br)cc3)CC2)c(F)c1	.	-22	93*	-3	1	-6	-11	2
Cc1ccccc1S(=O)(=O)N(C)C[C@H]1OCc2cn(nn2)CCCC(=O)N([C@H](C)CO)C[C@H]1C	-1	.	0	.	.	.	.	.
O=C(Nc1ccc2snnc2c1)N1CCOCC1	.	-4	65*	-1	-1	-5	15	1
O=C(C1CCCN(S(=O)(=O)c2cccnc2)C1)N1CCn2c1nc1ccccc12 (centres undefined)	0	6	46*	-2	1	-5	11	2
COc1ccc(CN(C)C(=O)CCN2C(=O)c3ccccc3C2=O)c(OC)c1OC	-1	-16	0	2	1	.	.	.
C[C@@H]1CN([C@H](C)CO)C(=O)Cc2cc(NC(=O)c3ccncc3)ccc2O[C@H]1CN(C)S(C)(=O)=O	0	.	0	.	.	.	.	.
O=C(Nc1ccccc1)/C(=C\c1ccncc1)NC(=O)c1ccccc1	.	-12	0	1	-1	.	.	.
CCCc1cc(=O)oc2c3c(cc(OCC(=O)NCCCn4ccnc4)c12)OC(C)(C)CC3	11*	-9	43*	-1	1	-6	8	-6
O=C(NCc1ccco1)c1ccc(-c2ccc3nccn3c2)cc1	1	.	48*	-1	.	4	28	11
CCC(=O)N1CC[C@H]2[C@@H]1c1cc(-c3ccccc3)ccc1N(C)[C@H]2CO	4	.	13	.	.	.	.	.
COc1ccc(S(=O)(=O)Nc2cccc3c2O[C@@H](CN(C)C(=O)NC2CCCCC2)[C@@H](C)CN([C@H](C)CO)C3=O)cc1	1	.	-1	.	.	.	.	.
C[C@@H]1CN([C@H](C)CO)C(=O)c2cc(C#Cc3cccnc3)cnc2O[C@H]1CN(C)S(C)(=O)=O	1	.	84*	.	.	-2	i	-2
CNC(=O)C[C@H]1CC[C@@H]2[C@H](COC[C@@H](O)CN2C(=O)Nc2ccc3c(c2)OCO3)O1	-1	.	50*	.	.	-8	i	-4
COc1ccc([N+](=O)[O-])cc1C(=O)NC1CCN(Cc2ccccc2)CC1	1	.	79*	-1	.	5	29	1
Cc1noc(C)c1S(=O)(=O)Nc1ccc2c(c1)C(=O)N([C@@H](C)CO)C[C@@H](C)[C@@H](CN(C)S(=O)(=O)c1ccc(Cl)cc1)O2	0	.	-3	.	.	.	.	.
O=C(O)c1cc(N/N=C/c2cccc3ccccc23)ccc1Cl	-1	-69	0	3	-1	.	.	.
COC(=O)c1c(C(=O)OC)c(-c2cccc(F)c2)n2c1CS(=O)C2 (centres undefined)	-1	-31	98*	-2	-1	-6	-11	8
CS(=O)(=O)N1[C@@H](C#N)[C@@H](c2ccccc2-c2ccc(F)cc2)[C@@H]1CO	1	.	.	.	.	.	.	.
CC(=O)c1ccc2c(c1)C1C=CCC1C(c1ccc(S(=O)(=O)N3CCOCC3)cc1)N2 (centres undefined)	.	-19	.	-5	-1	.	.	.
Cc1cc(C(=O)NC2CC(C)(C)Cc3c2cnn3-c2cccc(F)c2)nn1C (centres undefined)	1	-3	69*	0	-1	-9	-9	-8
CC(=O)C1=CN(CC2CCCCC2)CCC1=O	0	-17	-1	-1	0	.	.	.
Cc1ccc(NCc2nnc(SCC(=O)N3CCc4ccccc43)n2C)cc1	.	-34	47*	0	0	-9	12	-10
CCOc1ccc(CCNC(=O)c2cnc(C)cn2)cc1OCC	0	-5	69*	.	1	-6	27	6
CC(C)n1c(N2CCN(C(=O)c3cccs3)CC2)nc2ccccc21	.	-6	42*	2	-1	5	24	3
O=C(NCCCNc1ccc(C(F)(F)F)cc1[N+](=O)[O-])c1cc(F)c(F)cc1Cl	.	-9	1	-6	0	.	.	.
